# Experimental data: publication PMC5540273 (PLoS ONE, 2017)
# Assays:
# ADCK3 = tested on: T1, ADCK3
# T1 construct: gene CABC1
# ASK2 = tested on: T2, ASK2
# T2 construct: gene MAP3K6
# ASK1 = tested on: T3, ASK1
# T3 construct: gene MAP3K5
# 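Note: kd values determined as follow-up on hits from a single-replicate KINOMEscan panel screen.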
compound,measurement,setting,value
O=C1NC(=O)C(N2CCc3ccccc32)=C1c1ccccc1Cl [SB-373598],Kd,ABL1-phosphorylated,> 10 µM
COc1ccccc1-c1ccc2c(NC(=O)C3CC3)n[nH]c2n1 [SB-711239],Kd,ABL1-phosphorylated,> 10 µM
Cn1ccc2ncnc(Oc3cccc(C(=O)Nc4ccccc4)c3)c21,Kd,ACVR1,> 10 µM
COc1ccc(C2=C(Nc3cccc(C(=O)O)c3)C(=O)NC2=O)cc1 [SB-390765],Kd,ACVR1,> 10 µM
CC1=C(C(=O)Nc2cc3cn[nH]c3cc2F)C(c2ccc(C(F)(F)F)cc2)CC(=O)N1 (stereo not drawn) [GSK429286],Kd,ACVR2A,> 10 µM
COc1cccc(NC(=O)NC2CCN(c3ccnc(Nc4ccc(F)cc4)n3)C2)c1 (stereo not drawn) [GSK1379721],Kd,ACVR2A,> 10 µM
NC(=O)c1nnc2ccccc2c1N,Kd,ADCK3,> 10 µM
Cc1c(O)cccc1Nc1ccnc2ccc(C(F)(F)F)cc12.Cl [GW466413],Kd,ADCK4,0.51 µM
COc1cc2ncnc(Nc3ccc4nc(-c5ccccc5)[nH]c4c3)c2cc1OC.Cl [GW282450],Kd,AURKA,2.3 µM
Nc1ncnc2[nH]c(-c3ccccc3)nc12 [AH5015],Kd,AURKA,> 10 µM
Clc1cc(Cl)cc(Nc2ccnc(Nc3cc(Cl)cc(Cl)c3)n2)c1 [GSK175726],Kd,AURKA,> 10 µM
CSc1nn2c(=O)cc(N3CCOCC3)nc2n1Cc1cccc(C(F)(F)F)c1C [GSK2363608],Kd,ASK2,> 10 µM
CC(C)(C)c1ccc(C(=O)Nc2cn3cc(-c4cccnc4)ccc3n2)cc1,Kd,ASK1,0.064 µM
Cl.Oc1ccc(-c2nc(-c3ccccc3)[nH]c2-c2ccncc2)cc1 [SB-428218],Kd,ADCK4,> 10 µM
Fc1cc(Cl)ccc1Nc1ccnc2cc(-c3ccc(CN4CCCCC4)o3)ccc12 [GW560116],Kd,AURKA,> 10 µM
